According to paper PMC5540273 (PLoS ONE, 2017):
“And” between values parts separate entries of the source, which are not always exact repeats. Equal entries are not always repeated. Where two headings read alike, the source gives them in different places.

Legend:
[1] = test system: HPK1; settings: concentration: 1 μM, replicates: in singlicate; n = 1
[2] = test system: HUNK; settings: concentration: 1 μM, replicates: in singlicate, n = 1
[3] = test system: ICK; settings: concentration: 1 μM, replicates: in singlicate, n = 1
[4] = test system: IGF1R; settings: concentration: 1 μM, replicates: in singlicate, n = 1
[5] = test system: T1, IKK-alpha; settings: concentration: 1 μM, replicates: in singlicate, n = 1
T1 construct: gene CHUK

[6] = test system: T2, IKK-beta; settings: concentration: 1 μM, replicates: in singlicate, n = 1
T2 construct: gene IKBKB

[7] = test system: T3, IKK-epsilon; settings: concentration: 1 μM, replicates: in singlicate, n = 1
T3 construct: gene IKBKE

[8] = test system: INSRR; settings: concentration: 1 μM, replicates: in singlicate; n = 1
[9] = test system: INSR; settings: concentration: 1 μM, replicates: in singlicate, n = 1
[10] = test system: IRAK1; settings: concentration: 1 μM, replicates: in singlicate, n = 1
[11] = test system: IRAK3; settings: concentration: 1 μM, replicates: in singlicate; n = 1
[12] = test system: IRAK4; settings: concentration: 1 μM, replicates: in singlicate, n = 1
[13] = test system: ITK; settings: concentration: 1 μM, replicates: in singlicate, n = 1
[14] = test system: JAK1(JH1domain-catalytic); settings: concentration: 1 μM, replicates: in singlicate, n = 1
[15] = test system: JAK1(JH2domain-pseudokinase); settings: concentration: 1 μM, replicates: in singlicate, n = 1
[16] = test system: JAK2(JH1domain-catalytic); settings: concentration: 1 μM, replicates: in singlicate, n = 1
[17] = test system: JAK3(JH1domain-catalytic); settings: concentration: 1 μM, replicates: in singlicate, n = 1
[18] = test system: T4, JNK1; settings: concentration: 1 μM, replicates: in singlicate, n = 1
T4 construct: gene MAPK8

[19] = test system: T5, JNK2; settings: concentration: 1 μM, replicates: in singlicate, n = 1
T5 construct: gene MAPK9

[20] = test system: T6, JNK3; settings: concentration: 1 μM, replicates: in singlicate, n = 1
T6 construct: gene MAPK10
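Also: KINOMEscan kinase panel screen.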

## COc1ccc(S(=O)(=O)NC2CCN(c3cc(C)nc(Nc4cccc(C#N)c4)n3)CC2)cc1.O=C(O)C(F)(F)F [GSK1653539]
[1]
  %Inh: 38%
[2]
  %Inh: 2%
[3]
  %Inh: 0%
[4]
  %Inh: 0%
[5]
  %Inh: 0%
[6]
  %Inh: 0%
[7]
  %Inh: 49%
[8]
  %Inh: 0%
[9]
  %Inh: 0%
[10]
  %Inh: 0%
[11]
  %Inh: 0%
[12]
  %Inh: 0%
[13]
  %Inh: 10%
[14]
  %Inh: 34%
[15]
  %Inh: 0%
[16]
  %Inh: 0%
[17]
  %Inh: 0%
[18]
  %Inh: 0%
[19]
  %Inh: 28%
[20]
  %Inh: 12%

## CSc1ccc(-c2cc3ncnc(SCC(=O)O)c3s2)cc1
[1]
  %Inh: 0%
[2]
  %Inh: 0%
[3]
  %Inh: 0%
[4]
  %Inh: 2%
[5]
  %Inh: 6%
[6]
  %Inh: 0%
[7]
  %Inh: 0%
[8]
  %Inh: 11%
[9]
  %Inh: 0%
[10]
  %Inh: 28%
[11]
  %Inh: 0%
[12]
  %Inh: 9%
[13]
  %Inh: 0%
[14]
  %Inh: 1%
[15]
  %Inh: 0%
[16]
  %Inh: 0%
[17]
  %Inh: 0%
[18]
  %Inh: 5%
[19]
  %Inh: 10%
[20]
  %Inh: 0%

## CCCCCc1nc2c(N)ncnc2n1CCCCC [SKF-97255]
[1]
  %Inh: 4%
[2]
  %Inh: 26%
[3]
  %Inh: 0%
[4]
  %Inh: 0%
[5]
  %Inh: 0%
[6]
  %Inh: 0%
[7]
  %Inh: 0%
[8]
  %Inh: 0%
[9]
  %Inh: 0%
[10]
  %Inh: 0%
[11]
  %Inh: 0%
[12]
  %Inh: 0%
[13]
  %Inh: 0%
[14]
  %Inh: 0%
[15]
  %Inh: 35%
[16]
  %Inh: 33%
[17]
  %Inh: 0%
[18]
  %Inh: 0%
[19]
  %Inh: 0%
[20]
  %Inh: 0%

## Cc1ccc(C(=O)NCC(N)=O)cc1-n1c(C)cc(OCc2ccc(F)cc2F)c(Br)c1=O
[1]
  %Inh: 0%
[2]
  %Inh: 0%
[3]
  %Inh: 0%
[4]
  %Inh: 5%
[5]
  %Inh: 0%
[6]
  %Inh: 0%
[7]
  %Inh: 0%
[8]
  %Inh: 0%
[9]
  %Inh: 0%
[10]
  %Inh: 0%
[11]
  %Inh: 15%
[12]
  %Inh: 0%
[13]
  %Inh: 22%
[14]
  %Inh: 0%
[15]
  %Inh: 49%
[16]
  %Inh: 0%
[17]
  %Inh: 4%
[18]
  %Inh: 0%
[19]
  %Inh: 0%
[20]
  %Inh: 0%

## Nc1nc(-c2ccc3c(N)n[nH]c3c2)cc(N2CCCC2)n1 [GSK2227430]
[1]
  %Inh: 39%
[2]
  %Inh: 0%
[3]
  %Inh: 0%
[4]
  %Inh: 0%
[5]
  %Inh: 0%
[6]
  %Inh: 0%
[7]
  %Inh: 40%
[8]
  %Inh: 0%
[9]
  %Inh: 0%
[10]
  %Inh: 0%
[11]
  %Inh: 0%
[12]
  %Inh: 2%
[13]
  %Inh: 0%
[14]
  %Inh: 0%
[15]
  %Inh: 11%
[16]
  %Inh: 0%
[17]
  %Inh: 0%
[18]
  %Inh: 5%
[19]
  %Inh: 12%
[20]
  %Inh: 0%

## CC(C)(CN)c1nc(-c2ccc(Cl)c(O)c2)c(-c2ccncc2)[nH]1.O=C(O)C(F)(F)F [SB-477794]
[1]
  %Inh: 46%
[2]; 1 µM
  %Inh: 0% and 16%
[3]; 1 µM
  %Inh: 23% and 0%
[4]; 1 µM
  %Inh: 0% and 9%
[5]; 1 µM
  %Inh: 64% and 34%
[6]; 1 µM
  %Inh: 33% and 0%
[7]; 1 µM
  %Inh: 10% and 6%
[8]
  %Inh: 0%
[9]; 1 µM
  %Inh: 23% and 0%
[10]; 1 µM
  %Inh: 62% and 44%
[11]
  %Inh: 0%
[12]; 1 µM
  %Inh: 43% and 0%
[13]; 1 µM
  %Inh: 9% and 0%
[14]; 1 µM
  %Inh: 28% and 15%
[15]; 1 µM
  %Inh: 0% and 2%
[16]; 1 µM
  %Inh: 18% and 8%
[17]; 1 µM
  %Inh: 0% and 28%
[18]; 1 µM
  %Inh: 41% and 32%
[19]; 1 µM
  %Inh: 85% and 80%
[20]; 1 µM
  %Inh: 93.6% and 92.8%

## CN(C(=O)c1ccc(-c2cc(-c3c[nH]nc3-c3ccccn3)ccn2)cc1)C1CCOCC1 [GW810083]
[1]
  %Inh: 30%
[2]
  %Inh: 0%
[3]
  %Inh: 78%
[4]
  %Inh: 0%
[5]
  %Inh: 0%
[6]
  %Inh: 0%
[7]
  %Inh: 0%
[8]
  %Inh: 0%
[9]
  %Inh: 0%
[10]
  %Inh: 0%
[11]
  %Inh: 0%
[12]
  %Inh: 0%
[13]
  %Inh: 5%
[14]
  %Inh: 0%
[15]
  %Inh: 0%
[16]
  %Inh: 0%
[17]
  %Inh: 0%
[18]
  %Inh: 42%
[19]
  %Inh: 45%
[20]
  %Inh: 38%

## Cl.Oc1cccc(Nc2ccnc3cc(-c4ccncc4)ccc23)c1 [GW494601]
[1]
  %Inh: 37%
[2]
  %Inh: 11%
[3]
  %Inh: 0%
[4]
  %Inh: 13%
[5]
  %Inh: 23%
[6]
  %Inh: 0%
[7]
  %Inh: 20%
[8]
  %Inh: 0%
[9]
  %Inh: 0%
[10]
  %Inh: 22%
[11]
  %Inh: 57%
[12]
  %Inh: 1%
[13]
  %Inh: 0%
[14]
  %Inh: 65%
[15]
  %Inh: 0%
[16]
  %Inh: 50%
[17]
  %Inh: 18%
[18]
  %Inh: 14%
[19]
  %Inh: 37%
[20]
  %Inh: 21%

## Cn1ccc2ncnc(Oc3ccc(NC(=O)Nc4ccncc4)c(Cl)c3)c21
[1]
  %Inh: 0%
[2]
  %Inh: 0%
[3]
  %Inh: 0%
[4]
  %Inh: 0%
[5]
  %Inh: 14%
[6]
  %Inh: 16%
[7]
  %Inh: 0%
[8]
  %Inh: 0%
[9]
  %Inh: 11%
[10]
  %Inh: 8%
[11]
  %Inh: 0%
[12]
  %Inh: 7%
[13]
  %Inh: 0%
[14]
  %Inh: 14%
[15]
  %Inh: 0%
[16]
  %Inh: 0%
[17]
  %Inh: 0%
[18]
  %Inh: 0%
[19]
  %Inh: 0%
[20]
  %Inh: 0%

## CN1c2ccc(NCc3ccc(F)cc3)cc2-c2c(cnn2C)S1(=O)=O
[1]
  %Inh: 26%
[2]
  %Inh: 52%
[3]
  %Inh: 0%
[4]
  %Inh: 0%
[5]
  %Inh: 0%
[6]
  %Inh: 0%
[7]
  %Inh: 0%
[8]
  %Inh: 16%
[9]
  %Inh: 0%
[10]
  %Inh: 0%
[11]
  %Inh: 0%
[12]
  %Inh: 0%
[13]
  %Inh: 0%
[14]
  %Inh: 0%
[15]
  %Inh: 11%
[16]
  %Inh: 1%
[17]
  %Inh: 0%
[18]
  %Inh: 0%
[19]
  %Inh: 0%
[20]
  %Inh: 0%

## Cc1cccc(-c2nc(-c3ccc(S(C)(=O)=O)cc3)sc2-c2ccncc2)c1
[1]
  %Inh: 0%
[2]
  %Inh: 0%
[3]
  %Inh: 0%
[4]
  %Inh: 7%
[5]
  %Inh: 0%
[6]
  %Inh: 1%
[7]
  %Inh: 0%
[8]
  %Inh: 7%
[9]
  %Inh: 8%
[10]
  %Inh: 18%
[11]
  %Inh: 33%
[12]
  %Inh: 15%
[13]
  %Inh: 19%
[14]
  %Inh: 15%
[15]
  %Inh: 17%
[16]
  %Inh: 0%
[17]
  %Inh: 6%
[18]
  %Inh: 26%
[19]
  %Inh: 28%
[20]
  %Inh: 33%
